# Inconclusive results are not listed. Activity calls are given as the source filed them. Calls come from the whole dose curve; as a rule, active = well fitted cell-killing curve with a large enough effect; inconclusive = small, poorly fitted or top-dose-only effect, or effect the other way; inactive = no such curve, though single readings can be large or run the other way.
# Test: qHTS of pediatric cancer cell lines to identify multiple opportunities for drug repurposing: Confirmatory screen for NB-EBc1 cells (AID 1347115);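 note: cells exposed to compound for 48 h before the viability read; nearly all actives have a fitted effect of over 45% in size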
# Settings: NB-EBc1 neuroblastoma cells, viability (cytotoxicity); series mostly up to 45.9 µM
# Summary of the method: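 Viability after 48 h compound treatment at 37C, 500-1,000 cells/well, read as ATP luminescence with CellTiter-Glo. Primary screens used 11-point (MIPE, 0.78 nM-46 µM) or 8-point (NPC, 0.59 nM-46 µM) final concentrations; follow-up screens used 11-point dilutions.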
# Potency is the fitted concentration of half-maximal effect.
row,Compound,Potency
1,NCC(=O)Nc1ccc(-n2nc(C(F)(F)F)cc2-c2ccc3c(ccc4ccccc43)c2)cc1,7.37 µM (active)
2,Nc1ccccc1NC(=O)c1ccc(CNc2nccc(-c3cccnc3)n2)cc1,inactive
3,Cc1cnc(-c2cnc(NCCNc3ccc(C#N)cn3)nc2-c2ccc(Cl)cc2Cl)[nH]1,14.7 µM (active)
4,CS(=O)(=O)N1CCN(Cc2cc3nc(-c4cccc5[nH]ncc45)nc(N4CCOCC4)c3s2)CC1,6.03 µM (active)
5,CC[C@@H]1C(=O)N(C)c2cnc(Nc3ccc(C(=O)NC4CCN(C)CC4)cc3OC)nc2N1C1CCCC1,3.29 µM (active)
6,Cn1c2ccccc2c2c3c(c4c5ccccc5n(CCC#N)c4c21)CNC3=O,23.3 µM (active)
7,CC(C)(C)NC(=O)[C@H]1CN(Cc2cccnc2)CCN1C[C@@H](O)C[C@@H](Cc1ccccc1)C(=O)N[C@H]1c2ccccc2C[C@H]1O,inactive
8,Cc1nc(Nc2n[nH]c3c2CN(C(=O)N[C@H](CN(C)C)c2ccccc2)C3(C)C)c2sccc2n1,inactive
9,Cc1c(NC(=O)OC[C@@H]2COCCN2)cn2ncnc(Nc3ccc4c(cnn4Cc4cccc(F)c4)c3)c12,inactive
10,CCN1CCN(Cc2ccc(-c3cc4c(N[C@H](C)c5ccccc5)ncnc4[nH]3)cc2)CC1,38 µM (active)
11,CC1(C)O[C@@H]2C[C@@H]3[C@H]4C[C@@H](F)C5=CC(=O)C=C[C@]5(C)[C@@]4(F)[C@@H](O)C[C@]3(C)[C@]2(C(=O)CO)O1,11.7 µM (active)
12,CCOc1cc2ncc(C#N)c(Nc3ccc(F)c(Cl)c3)c2cc1NC(=O)C=CCN(C)C,inactive
13,Cc1c(Cn2c(C)nc3c(C(=O)O)cc(N4CCOCC4)cc32)cccc1C(F)(F)F,inactive
14,Cn1c(=O)n(-c2ccc(C(C)(C)C#N)cc2)c2c3cc(-c4cnc5ccccc5c4)ccc3ncc21,7.37 µM (active)
15,C=C1C(=CC=C2CCC[C@]3(C)[C@@H]([C@H](C)C=C[C@H](C)C(C)C)CC[C@@H]23)C[C@@H](O)C[C@@H]1O,4.14 µM (active)
16,CCC1=C[C@@H]2CN(C1)Cc1c([nH]c3ccccc13)[C@@](C(=O)OC)(c1cc3c(cc1OC)N(C)[C@@H]1[C@@](O)(C(=O)OC)[C@H](OC(C)=O)[C@]4(CC)C=CCN5CC[C@]31[C@@H]54)C2,inactive
17,COc1ccc(C=Cc2cc(OC)c(OC)c(OC)c2)cc1O,0.0147 µM (active)
18,Cc1cnc(Nc2ccc(F)cc2Cl)nc1-c1c[nH]c(C(=O)N[C@H](CO)c2cccc(Cl)c2)c1,inactive
19,CCNC(=O)Nc1ccc2ncc(Nc3ccc(C)cc3)nc2n1,inactive

# Test: qHTS of pediatric cancer cell lines to identify multiple opportunities for drug repurposing: Confirmatory screen for SJ-GBM2 cells (AID 1347116); note: nearly all actives have a fitted effect of over 60% in size
# Settings: SJ-GBM2 glioblastoma cells, viability; series mostly up to 45.9 µM
# Summary of the method: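 Viability measured as metabolically active cells via CellTiter-Glo luminescence following 48 hours of compound exposure, 11-point dilutions in confirmatory testing. 500-1,000 cells/well plated 5 hours before dosing; controls were DMSO and 2.3 µM bortezomib.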
row,Compound,Potency
1,Cc1ccc(C(N)=O)cc1Nc1nccc(-c2cn(C(C)C)c3cnccc23)n1,21.4 µM (active)
2,NCC(=O)Nc1ccc(-n2nc(C(F)(F)F)cc2-c2ccc3c(ccc4ccccc43)c2)cc1,3.29 µM (active)
3,Nc1ccccc1NC(=O)c1ccc(CNc2nccc(-c3cccnc3)n2)cc1,1.47 µM (active)
4,Cc1cnc(-c2cnc(NCCNc3ccc(C#N)cn3)nc2-c2ccc(Cl)cc2Cl)[nH]1,inactive
5,CS(=O)(=O)N1CCN(Cc2cc3nc(-c4cccc5[nH]ncc45)nc(N4CCOCC4)c3s2)CC1,21.4 µM (active)
6,CC[C@@H]1C(=O)N(C)c2cnc(Nc3ccc(C(=O)NC4CCN(C)CC4)cc3OC)nc2N1C1CCCC1,1.04 µM (active)
7,O=C(NC1CCNCC1)c1[nH]ncc1NC(=O)c1c(Cl)cccc1Cl,1.31 µM (active)
8,Cc1nc2cnc3ccc(C#Cc4cccnc4)cc3c2n1-c1ccc(C(C)(C)C#N)cc1,6.76 µM (active)
9,Cc1nc(Nc2n[nH]c3c2CN(C(=O)N[C@H](CN(C)C)c2ccccc2)C3(C)C)c2sccc2n1,inactive
10,CCN1CCN(Cc2ccc(-c3cc4c(N[C@H](C)c5ccccc5)ncnc4[nH]3)cc2)CC1,30.2 µM (active)
11,CCOc1cc2ncc(C#N)c(Nc3ccc(F)c(Cl)c3)c2cc1NC(=O)C=CCN(C)C,inactive
12,C=CCn1c(=O)c2cnc(Nc3ccc(N4CCN(C)CC4)cc3)nc2n1-c1cccc(C(C)(C)O)n1,0.737 µM (active)
13,Cc1c(Cn2c(C)nc3c(C(=O)O)cc(N4CCOCC4)cc32)cccc1C(F)(F)F,inactive
14,COc1cccc(-c2ccc(NC(=O)C3=C(C(=O)O)CCC3)c(F)c2)c1,1.17 µM (active)
15,Cn1c(=O)n(-c2ccc(C(C)(C)C#N)cc2)c2c3cc(-c4cnc5ccccc5c4)ccc3ncc21,3.29 µM (active)
16,CCC1=C[C@@H]2CN(C1)Cc1c([nH]c3ccccc13)[C@@](C(=O)OC)(c1cc3c(cc1OC)N(C)[C@@H]1[C@@](O)(C(=O)OC)[C@H](OC(C)=O)[C@]4(CC)C=CCN5CC[C@]31[C@@H]54)C2,5.22 µM (active)
17,Cc1cc(Nc2ncnc3ccc(-c4ccc(CNCCS(C)(=O)=O)o4)cc23)ccc1Oc1ccn2ncnc2c1,0.0657 µM (active)

# — PubChem BioAssay (NCATS)
